In PubChem BioAssay (EPA / NIEHS) one finds outcome and AC50 data, which are given here for 29 compounds.

Broadly, the AC50 is the midpoint of the concentration-response curve, whichever way the signal moves.

Active and inactive are the calls of the source. How the source made its calls, unless noted: active means hit-call score of the fitted dose curve at least 0.9, where 1 is the maximum; inconclusive means response in the unintended direction; inactive means score below 0.9.

Peroxisome proliferator-activated receptor gamma (Homo sapiens), sequence (P37231 whole entry, looked up): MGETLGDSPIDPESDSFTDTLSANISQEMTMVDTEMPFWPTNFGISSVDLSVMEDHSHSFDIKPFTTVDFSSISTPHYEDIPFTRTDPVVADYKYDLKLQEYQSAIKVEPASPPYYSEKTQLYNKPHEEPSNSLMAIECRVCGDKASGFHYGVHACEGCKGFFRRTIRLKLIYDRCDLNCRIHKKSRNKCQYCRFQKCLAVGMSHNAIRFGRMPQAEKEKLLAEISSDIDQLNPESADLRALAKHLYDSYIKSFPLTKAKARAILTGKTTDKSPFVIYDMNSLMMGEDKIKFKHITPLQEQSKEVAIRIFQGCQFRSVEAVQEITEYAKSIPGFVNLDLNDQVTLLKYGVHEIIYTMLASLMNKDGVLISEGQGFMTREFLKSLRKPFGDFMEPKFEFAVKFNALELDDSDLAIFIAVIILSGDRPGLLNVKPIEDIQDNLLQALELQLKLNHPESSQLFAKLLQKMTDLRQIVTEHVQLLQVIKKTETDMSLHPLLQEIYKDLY

The first assay concerns the target Peroxisome proliferator-activated receptor gamma (Homo sapiens) (UniProt P37231). Description: OT_PPARg_PPARgSRC1_1440: Odyssey Thera (OT) 24-hour Protein-Complementation Assay for Peroxisome Proliferator-activated Receptor Gamma/ SRC-1 Co-activator (AID 2283388).
Details: not given
The gist of the method: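 HEK293T cells transiently transfected with PPARg and SRC-1 fused via (Gly4Ser)2 linker to split Venus YFP fragments (IFP1/IFP2) were dosed 24 h; fixed, Draq5-stained, imaged at 488/635 nm; nuclear/cytoplasmic fluorescence ratio scored versus DMSO baseline, gain-of-signal.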
Take `O=C(Oc1ccccc1)c1ccc(O)cc1`: the outcome was inactive.
Regarding `CC(C)=CCC[C@](C)(O)[C@@H]1CC=C(C)CC1`, the outcome was inactive.
`CCN(CC)c1ccc(C(=C2C=CC(=[N+](CC)CC)C=C2)c2ccc(S(=O)(=O)O)cc2S(=O)(=O)[O-])cc1`: the compound was classed as inactive.
Regarding `CCCCCCCCCCCCCOS(=O)(=O)O`, the outcome was inactive.
For the compound `C=O`, the outcome was inactive.
On to `O=C(O)CCCCCCCC(=O)O`, for which the outcome was inactive.
`CCCC/C=C\CCCCCCCCCC=O`: the call was inactive.
As to `C=CCOc1nc(OCC=C)nc(OCC=C)n1`, the compound was called inactive.
With `O=C1C(c2[nH]c3ccc(S(=O)(=O)O)cc3c2O)=Nc2ccc(S(=O)(=O)O)cc21`, the compound was called inactive.
The same measure, in the same setting: then `O=C[C@@H](O)[C@H](O)[C@H](O)CO`, with “inactive”.
Still for that read-out and setting: then `CCCCCOC(=O)CCC`, with “inactive”; and `O=C(Cl)c1cccc(C(=O)Cl)c1`, with “inactive”; and `NCCNCCN`, with “inactive”.
For `CC(C)CCCCCCCOC(=O)c1ccc(C(=O)OCCCCCCCC(C)C)c(C(=O)OCCCCCCCC(C)C)c1`, the outcome was inactive.
Consider `CCCCCCCCCCCCCCCCCC(=O)OCC(CC)CCCC` (configuration not stated), for which the outcome was inactive.
Take `CCCCC[Si](OCC)(OCC)OCC`: the call was inactive.
The same measure, in the same setting: with `CC1(C)C(=O)N(Br)C(=O)N1Cl` the entry was “inactive”; with `CCCCC(CC)COC(=O)/C=C\C(=O)OCC(CC)CCCC` (configuration not stated), “inactive”; with `C=CC(C)(O)CCC=C(C)CCC=C(C)C` (configuration not stated), “inactive”.
For the compound `O=c1cc(-c2ccccc2)oc2cc(O)cc(O)c12`, the compound was classed as inactive.
Turning to `C=CC[N+](C)(C)CC=C`, the outcome was inactive.
On to `COc1ccc(O)cc1`, for which the outcome was inactive.
For the compound `CC(C)=CCCC(C)=CCCC(C)=CCO`, the outcome was inactive.
Take `CCCCCCCCCCCCCCCC(=O)O`: the outcome was inactive.
With `OC1OC[C@@H](O)[C@H](O)[C@H]1O` (some centres not stated), the outcome was inactive.
Turning to `C[Si](O[Si](C)(C)C)O[Si](C)(C)C`, the call was inactive.
The same measure, in the same setting: then `Cc1ccc(C(C)C)cc1O`, with “inactive”.
Still for that read-out and setting: with `CC(C)(C#N)c1cc(Cn2cncn2)cc(C(C)(C)C#N)c1` the entry was “inactive”; with `CC1=CC(=O)NS(=O)(=O)O1`, “inactive”.

Read-out in a further assay: not listed separately
Description: CEETOX_H295R_OHPREG: CeeTox H295R High-throughput Steroidogenesis Assay for OH-Pregnenolone (OHPREG) (AID 2283434; active means hit-call score of the fitted dose curve at least 0.9, where 1 is the maximum; inactive means score below 0.9). The note with it: actives raise or lower the signal. A digest of the protocol:
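Secreted 17alpha-hydroxypregnenolone measured by HPLC-MS/MS after liquid-liquid extraction. Human adrenal H295R cells received 48 h forskolin (10 uM) stimulation before 48 h chemical exposure at 0.1% final DMSO; MTT viability in same wells; bidirectional fit against DMSO.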
Regarding `C=CCOc1nc(OCC=C)nc(OCC=C)n1`, the half-maximal activity concentration (AC50) is 38.6 µM (active).
Turning to `O=c1cc(-c2ccccc2)oc2cc(O)cc(O)c12`, the compound was called inactive.
Take `CC(C)=CCCC(C)=CCCC(C)=CCO`: the concentration at half-maximal activity (AC50) is 28.1 µM (active).
